Laboratory results: PubChem BioAssay (EPA / NIEHS)
Records with an inconclusive call do not appear. Active and inactive are the calls of the source. The calls were made as follows: active = hit-call score of the fitted dose curve at least 0.9, where 1 is the maximum; inconclusive = response in the unintended direction; inactive = score below 0.9.

The compounds below were run on Glyceraldehyde-3-phosphate dehydrogenase (Homo sapiens) (UniProt P04406) (assay: CLD_GAPDH_24hr: CellzDirect (CLD) Gene Expression Assay for Baseline Control (Glyceraldehyde 3-phosphate dehydrogenase) at 24 hours (AID 2283692)).
Procedure: CLD_24hr is a cell-based, multiplexed-readout assay that uses hepatocyte, a human liver primary cell, with measurements taken at 24 hours after chemical dosing in a 96-well plate.CLD_GAPDH_24hr is one of 16 assay component(s) measured or calculated from the CLD_24hr assay. It is designed to make measurements of mRNA induction, a form of inducible reporter, as detected with chemiluminescence signals by Quantitative Nuclease Protection Assay (qNPA) technology.Data from the assay component CLD_GAPDH_24hr was analyzed at the endpoint, CLD_GAPDH_24hr, in the positive analysis fitting direction relative to DMSO as the negative control and baseline of activity. Using a type of inducible reporter, gain-of-signal activity can be used to understand changes in the reporter gene as they relate to the gene GAPDH. Furthermore, this assay endpoint can be referred to as a secondary readout, because this assay has produced multiple assay endpoints where this one serves a background control function. To generalize the intended target to other relatable targets, this assay endpoint is annotated to the background measurement intended target family, where subfamily is baseline control.
Human hepatocyte cultures were treated daily for two consecutive days with fresh dosing solutions containing appropriate concentrations of the 320 ToxCast chemicals (chemical identities were blinded to CellzDirect and other ToxCast collaborators), vehicle control (0.2% DMSO), and positive control inducers as summarized in Table 1. Due to the large number of treatment groups and chemicals examined, the ToxCast chemicals were divided into two groups (spanning two independent cultures of hepatocytes from separate donor preparations (Hu778: ToxCast plates 1 and 2; Hu776: ToxCast plates 3 and 4). Each preparation of human hepatocyte cultures was treated with respective vehicle control, medium only control, set of six positive controls/reference chemicals for the five hepatic receptor pathways, and a subset of eight of the ToxCast chemicals (indoxacarb, pyrithiobac-sodium, norflurazon, cyhalofop-butyl, methomyl, thiram, acetochlor, and propiconazole). These replicate data, coupled with internal replicates designed within the blinded ToxCast chemical library, provided additional data to evaluate interindividual differences between hepatocyte preparations and their potential impact on chemical profiles.Cell morphology and integrity were evaluated using phase-contrast microscopy as an indicator of hepatocyte cell health (Tyson & Green, 1987). Cultures for each treatment group (i.e., media, vehicle [0.2% DMSO], positive control inducers [multiple concentrations], and the ToxCast chemicals [multiple concentrations]) were observed and cell morphology was assessed relative to vehicle control cultures at each harvest time point (0, 6, 24, or 48 h). […] Images were evaluated at the conclusion of the study to assess changes in cell integrity and account for the effects of chemical exposure on uncharacteristic changes in concentration-dependent gene expression profiles. The results from these determinations of apparent cytotoxicity were annotated (yes/no) alongside the corresponding qNPA data for reference.At the conclusion of each treatment period, hepatocyte cultures (96-well) were washed with 1 volume of HBSS, lysed by addition of 25 ul ArrayPlate lysis buffer (HTG, Tucson, AZ), and 70 ul/well of Denaturation Oil, denatured by incubation at 95C for 10 min, and frozen at approximately -70C until analysis by nuclease protection assay (qNPA) (Roberts et al., 2007). For qNPA analysis, cell lysates were thawed at 50C for approximately 30 min, qNPA probes were added, and samples were incubated at 95C for 10 min to begin the detection process by denaturing the target RNA, dissociating the duplexes and secondary structure hybridization. At the conclusion of the hybridization period, S1 nuclease reagent was added to each sample to digest all nonprotected nucleotides at 50C for 60-90 min. […]

Chain of Glyceraldehyde-3-phosphate dehydrogenase (Homo sapiens) (P04406 whole entry, looked up): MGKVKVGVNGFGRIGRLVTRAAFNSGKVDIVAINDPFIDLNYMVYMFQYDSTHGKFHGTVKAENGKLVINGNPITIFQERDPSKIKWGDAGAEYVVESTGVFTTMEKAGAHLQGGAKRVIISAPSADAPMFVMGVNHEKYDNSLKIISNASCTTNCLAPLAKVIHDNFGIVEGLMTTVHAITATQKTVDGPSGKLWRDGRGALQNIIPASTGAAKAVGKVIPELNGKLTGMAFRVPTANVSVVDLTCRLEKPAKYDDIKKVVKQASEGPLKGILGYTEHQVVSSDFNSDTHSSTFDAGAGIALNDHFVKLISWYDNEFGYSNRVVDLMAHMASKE

| SMILES | outcome |
| --- | --- |
| CCSC(=O)N(CC(C)C)CC(C)C | inactive |
| S=C([S-])NCCNC(=S)[S-].[Mn+2] | inactive |
| CCCCOC(=O)[C@@H](C)Oc1ccc(Oc2ccc(C(F)(F)F)cn2)cc1 | inactive |
| CCOC(=O)COc1cc(-n2ncc(C(F)(F)F)c(C)c2=O)c(F)cc1Cl | inactive |
| S=C(S)NCCNC(=S)S.[Mn+2].[S-]C([S-])=NCCN=C([S-])[S-].[Zn+2] | inactive |
| CCNc1nc(N)nc(Cl)n1 | inactive |
| CCCCC(CC)COC(=O)c1ccccc1C(=O)O (configuration not stated) | inactive |
| COCCO | inactive |
| CCCCCOC(=O)COc1cc(N2C(=O)C3=C(CCCC3)C2=O)c(F)cc1Cl | inactive |
| CCCOC(=O)c1ccc(C(=O)OCCC)nc1 | inactive |
| N#CSCSc1nc2ccccc2s1 | inactive |
| CC1(C)C(C=C(Cl)Cl)C1C(=O)OCc1cccc(Oc2ccccc2)c1 (configuration not stated) | inactive |
| CCCCCCC(C)OC(=O)COc1nc(F)c(Cl)c(N)c1Cl (configuration not stated) | inactive |
| Oc1ccc(C(c2ccc(O)cc2)C(Cl)(Cl)Cl)cc1 | inactive |
| CCCN(CCC)C(=O)SCC | inactive |
| OB(O)O | inactive |
| CSC(=O)c1cccc2nnsc12 | inactive |
| COC(=O)c1cccc(C)c1S(=O)(=O)NC(=O)Nc1nc(OCC(F)(F)F)nc(N(C)C)n1 | inactive |
| CC(C)(C)[C@@H](O)[C@@H](Cc1ccc(Cl)cc1)n1cncn1 | inactive |
| CCCOC(=O)NCCCN(C)C | inactive |
| C#CCOC(=O)[C@@H](C)Oc1ccc(Oc2ncc(Cl)cc2F)cc1 | inactive |
| CCC(O)=C1C(=O)CC(C(=O)O)CC1=O (configuration not stated) | inactive |
| CCOC(=O)[C@H](C)Oc1ccc(Oc2nc3ccc(Cl)cc3o2)cc1 | inactive |
| COC(=O)c1ccccc1C(=O)O | inactive |
| COC(=O)c1ccccc1S(=O)(=O)NC(=O)Nc1nc(OC(F)F)cc(OC(F)F)n1 | inactive |
| COC(=O)c1c(Cl)nn(C)c1S(=O)(=O)NC(=O)Nc1nc(OC)cc(OC)n1 | inactive |
| CCC(C)OC(=O)N1CCCCC1CCO (configuration not stated) | inactive |
